# This is one part of a sample in which the strongest signals are shown more often than they occur.
# Legend:
# Assay in all cases: glycan array binding signal (z-score within array); higher = stronger binding
# Conditions in all cases: glycan notation: IUPAC condensed, linker removed
# [1] = target: Fuc(a1-2)Gal(b1-3)[Fuc(a1-4)]GlcNAc(b1-2)Man(a1-3)[Fuc(a1-2)Gal(b1-3)[Fuc(a1-4)]GlcNAc(b1-2)Man(a1-3)]Man(b1-4)GlcNAc(b1-4)GlcNAc
# In short: (§1)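 The binding signal is a Z-score computed within each array and averaged over linkers. Arrays of the same protein sequence at different concentrations or buffers were also averaged together. Data originate from 3228 arrays in the Consortium for Functional Glycomics database, kept only where the protein sequence was available.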
# [2] = target: Fuc(a1-2)Gal(b1-4)GlcNAc(b1-2)Man(a1-3)[Fuc(a1-2)Gal(b1-4)GlcNAc(b1-2)Man(a1-6)]Man(b1-4)GlcNAc(b1-4)[Fuc(a1-6)]GlcNAc
# In short: as §1
# [3] = target: Fuc(a1-2)Gal(b1-4)GlcNAc(b1-3)Gal(b1-4)GlcNAc
# In short: as §1
# [4] = target: Fuc(a1-2)Gal(b1-4)GlcNAc(b1-6)GalNAc
# In short: as §1
# [5] = target: Fuc(a1-2)Gal(b1-4)[Fuc(a1-3)]GlcNAc
# In short: as §1
# [6] = target: Fuc(a1-2)[Gal(a1-3)]Gal
# In short: as §1
# [7] = target: Fuc(a1-2)[Gal(a1-4)]Gal(b1-4)GlcNAc
# In short: as §1
# [8] = target: Fuc(a1-2)[GalNAc(a1-3)]Gal(b1-3)GlcNAc(b1-2)Man(a1-3)[Fuc(a1-2)[GalNAc(a1-3)]Gal(b1-3)GlcNAc(b1-2)Man(a1-6)]Man(b1-4)GlcNAc(b1-4)GlcNAc
# In short: as §1
# [9] = target: Fuc(a1-2)[GalNAc(a1-3)]Gal(b1-4)GlcNAc(b1-3)Gal(b1-4)GlcNAc
# In short: as §1
# [10] = target: Fuc(a1-2)[GalNAc(a1-3)]Gal(b1-4)GlcNAc(b1-3)GalNAc
# In short: as §1
# [11] = target: Fuc(a1-3)GlcNAc
# In short: as §1
# [12] = target: Fuc(a1-3)[Gal(b1-4)]GlcNAc(b1-2)Man(a1-3)[Fuc(a1-3)[Gal(b1-4)]GlcNAc(b1-2)Man(a1-6)]Man(b1-4)GlcNAc(b1-4)GlcNAc
# In short: as §1
# [13] = target: Fuc(a1-3)[GalNAc(b1-4)]GlcNAc
# In short: as §1
# [14] = target: Fuc(b1-3)GlcNAc
# In short: as §1
# [15] = target: Gal(a1-4)Gal(b1-4)GlcNAc(b1-2)Man(a1-3)[Gal(a1-4)Gal(b1-4)GlcNAc(b1-2)Man(a1-6)]Man(b1-4)GlcNAc(b1-4)GlcNAc
# In short: as §1
# [16] = target: Gal(a1-6)Glc
# In short: as §1
# [17] = target: Gal(b1-2)Gal
# In short: as §1
# [18] = target: Gal(b1-3)GlcNAc(b1-2)Man(a1-3)[Gal(b1-3)GlcNAc(b1-2)Man(a1-6)]Man(b1-4)GlcNAc(b1-4)[Fuc(a1-6)]GlcNAc
# In short: as §1
# [19] = target: Gal(b1-3)GlcNAc(b1-2)[Gal(b1-3)GlcNAc(b1-6)]Man(a1-6)[Gal(b1-3)GlcNAc(b1-2)Man(a1-3)]Man(b1-4)GlcNAc(b1-4)GlcNAc
# In short: as §1
# [20] = target: Gal(b1-3)[Fuc(a1-4)]GlcNAc(b1-3)Gal(b1-4)[Fuc(a1-3)]GlcNAc
# In short: as §1
# [21] = target: Gal(b1-3)[Fuc(a1-4)]GlcNAc(b1-6)GalNAc
# In short: as §1
# [22] = target: Gal(b1-3)[GlcNAc(b1-6)]GalNAc
# In short: as §1
# [23] = target: Gal(b1-4)Glc
# In short: as §1
# [24] = target: Gal(b1-4)GlcNAc(b1-2)Man(a1-3)[Gal(b1-4)GlcNAc(b1-2)Man(a1-6)][GlcNAc(b1-4)]Man(b1-4)GlcNAc(b1-4)[Fuc(a1-6)]GlcNAc
# In short: as §1
# [25] = target: Gal(b1-4)GlcNAc(b1-2)[Gal(b1-4)GlcNAc(b1-4)]Man(a1-3)[GlcNAc(b1-4)][Gal(b1-4)GlcNAc(b1-2)[Gal(b1-4)GlcNAc(b1-6)]Man(a1-6)]Man(b1-4)GlcNAc(b1-4)GlcNAc
# In short: as §1
# [26] = target: Gal(b1-4)GlcNAc(b1-2)[Gal(b1-4)GlcNAc(b1-6)]Man(a1-6)[GlcNAc(b1-4)][Gal(b1-4)GlcNAc(b1-2)Man(a1-3)]Man(b1-4)GlcNAc(b1-4)GlcNAc
# In short: as §1
# [27] = target: Gal(b1-4)GlcNAc(b1-3)Gal(b1-4)GlcNAc(b1-2)Man(a1-3)[Gal(b1-4)GlcNAc(b1-3)Gal(b1-4)GlcNAc(b1-2)Man(a1-6)]Man(b1-4)GlcNAc(b1-4)GlcNAc
# In short: as §1
# [28] = target: Gal(b1-4)GlcNAc(b1-3)Gal(b1-4)GlcNAc(b1-2)[Gal(b1-4)GlcNAc(b1-3)Gal(b1-4)GlcNAc(b1-6)]Man(a1-6)[Gal(b1-4)GlcNAc(b1-3)Gal(b1-4)GlcNAc(b1-2)Man(a1-3)]Man(b1-4)GlcNAc(b1-4)[Fuc(a1-6)]GlcNAc
# In short: as §1
# [29] = target: Gal(b1-4)GlcNAc(b1-3)Gal(b1-4)GlcNAc(b1-3)Gal(b1-4)GlcNAc
# In short: as §1
# [30] = target: Gal(b1-4)GlcNAc(b1-3)Gal(b1-4)GlcNAc(b1-3)Gal(b1-4)GlcNAc(b1-2)[Gal(b1-4)GlcNAc(b1-3)Gal(b1-4)GlcNAc(b1-3)Gal(b1-4)GlcNAc(b1-6)]Man(a1-6)[Gal(b1-4)GlcNAc(b1-3)Gal(b1-4)GlcNAc(b1-3)Gal(b1-4)GlcNAc(b1-2)Man(a1-3)]Man(b1-4)GlcNAc(b1-4)[Fuc(a1-6)]GlcNAc
# In short: as §1
binder,measurement,setting,value
Clone646PsrP (Streptococcus pneumoniae) (protein) MDHHHHHHHHASENLYFQGAPAINASLNIAKSETKVYTGEGVDSVYRVPIYYKLKVTNDGSKLTFTYTVTYVNPKTNDLGNISSMRPGYSIYNSGTSTQTMLTLGSDLGKPSGVKNYITDKNGRQVLSYNTSTMTTQGSGYTWGNGAQMNGFFAKKGYGLTSSWTVPITGTDTSFTFTPYAARTDRIGINYFNGGGKVVESSTTSQSLSQSKSLSVSAS,glycan array binding signal (z-score),[1],1.88
same,glycan array binding signal (z-score),[2],0.523
same,glycan array binding signal (z-score),[3],-0.74
same,glycan array binding signal (z-score),[4],2.58
same,glycan array binding signal (z-score),[5],0.085
same,glycan array binding signal (z-score),[6],-0.314
same,glycan array binding signal (z-score),[7],0.495
same,glycan array binding signal (z-score),[8],-0.761
same,glycan array binding signal (z-score),[9],-0.638
same,glycan array binding signal (z-score),[10],0.378
same,glycan array binding signal (z-score),[11],0.18
same,glycan array binding signal (z-score),[12],-0.096
same,glycan array binding signal (z-score),[13],0.979
same,glycan array binding signal (z-score),[14],1.31
same,glycan array binding signal (z-score),[15],-0.434
same,glycan array binding signal (z-score),[16],0.015
same,glycan array binding signal (z-score),[17],2.94
same,glycan array binding signal (z-score),[18],-0.421
same,glycan array binding signal (z-score),[19],9.03
same,glycan array binding signal (z-score),[20],-0.797
same,glycan array binding signal (z-score),[21],-0.757
same,glycan array binding signal (z-score),[22],0.41
same,glycan array binding signal (z-score),[23],0.581
same,glycan array binding signal (z-score),[24],-0.984
same,glycan array binding signal (z-score),[25],-0.776
same,glycan array binding signal (z-score),[26],-0.887
same,glycan array binding signal (z-score),[27],0.169
same,glycan array binding signal (z-score),[28],-0.263
same,glycan array binding signal (z-score),[29],-0.913
same,glycan array binding signal (z-score),[30],-0.442
